Source: PubChem BioAssay (NCATS)
Records with an inconclusive call do not appear. Where a call stands in place of a potency, no number is given. A number with no mark means an inactive call. Calls of active or inactive are those of the source. Calls come from the whole dose curve; as a rule, active = well fitted curve in the direction sought with a large enough effect; inconclusive = small, poorly fitted or top-dose-only effect, or another doubt; inactive = no such curve, though single readings can be large; an effect the other way counts as inactive or inconclusive.

What was measured:
[1] = P-glycoprotein substrates identified in KB-3-1 adenocarcinoma cell line, qHTS therapeutic library screen (AID 1346986); note: nearly all actives have a fitted effect of over 60% in size
Procedure, shortened: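 Resistance attributable to P-gp was assessed by comparing AC50 in KB-8-5-11 with parental KB-3-1 and by tariquidar reversal. Cells were exposed 72 h and viability read by CellTiter-Glo.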

[2] = P-glycoprotein substrates identified in KB-8-5-11 adenocarcinoma cell line, qHTS therapeutic library screen (AID 1346987); note: nearly all actives have a fitted effect of over 65% in size; for activity change, negative = cytotoxicity: series mostly up to about 44 µM
Procedure, shortened: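 Steps: plate 500 KB-8-5-11 cells/well in DMEM + 10% FCS (colchicine removed); pin compounds in dose-response; incubate 72 h, 37 degree C, 5% CO2; add CellTiter-Glo, 5 min; read luminescence.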

C=C(C)[C@H]1C[C@@H](O)C(=C)CC[C@@H](O)C(=C)[C@@H](O)C1
Potency [1]: inactive | Potency [2]: inactive

CC1=CC(=O)C2C(C)(C)CC(O)CC2(C)C1CO (centres undefined)
Potency [1]: inactive | Potency [2]: inactive

COc1ccc2c(c1)OC[C@]1(O)c3cc4c(cc3O[C@H]21)OCO4
Potency [1]: inactive | Potency [2]: inactive

CC(CCC1C(C(=O)O)=CC(=O)CC1(C)C)O[C@@H]1O[C@H](CO)[C@@H](O)[C@H](O)[C@H]1O (some centres undefined)
Potency [1]: inactive | Potency [2]: inactive

CC[C@H]1OC(=O)[C@H](C)[C@@H](O[C@H]2C[C@@](C)(OC)[C@@H](O)[C@H](C)O2)[C@H](C)[C@@H](O[C@@H]2O[C@H](C)C[C@H](N(C)C)[C@H]2O)[C@@](C)(O)C[C@@H](C)[C@@H]2N[C@@H](COCCOC)OC([C@H]2C)[C@]1(C)O
Potency [1]: inactive | Potency [2]: inactive

C[C@@H]1O[C@@H](O[C@H]2[C@H](O[C@H]3CC[C@@]4(C)C(CC[C@]5(C)C4CC=C4[C@@H]6CC(C)(C)CC[C@]6(C(=O)O)CC[C@]45C)[C@]3(C)CO)OC[C@H](O)[C@@H]2O)[C@H](O)[C@H](O[C@@H]2OC[C@@H](O)[C@H](O)[C@H]2O)[C@H]1O (some centres undefined)
outcome [1]: inactive [at 9.29 µM] | activity change, negative = cytotoxicity [2]: -3.86% [at 9.29 µM]

O=c1ccn(C2OC(CO)C(O)C2O)c(=O)[nH]1 (centres undefined)
Potency [1]: inactive | Potency [2]: inactive

CC(=O)c1c(C)cc(O)cc1O[C@@H]1O[C@H](CO)[C@@H](O)[C@H](O)[C@H]1O
Potency [1]: inactive | Potency [2]: inactive

C=C1[C@H]2CC[C@]3(O)[C@@](CC[C@@H]4[C@](C)(C(=O)O)CCC[C@]43C)(C2)[C@H]1OC(=O)/C(C)=C\C
Potency [1]: inactive | Potency [2]: inactive

CC1(CO)CC[C@]2(C(=O)O[C@@H]3O[C@H](CO)[C@@H](O)[C@H](O)[C@H]3O)CC[C@]3(C)C(=CCC4[C@@]5(C)CC[C@H](O[C@@H]6O[C@H](C(=O)O)[C@@H](O)[C@H](O)[C@H]6O)C(C)(C)C5CC[C@]43C)C2C1 (some centres undefined)
outcome [1]: inactive [at 9.29 µM] | activity change, negative = cytotoxicity [2]: 7.12% [at 9.29 µM]

CC(C)=CCCC1(C)Oc2cc3c(c4c2C2C(O4)C(C)(O)CCC21)CN(C(CCC(=O)O)C(=O)O)C3=O (centres undefined)
Potency [1]: inactive | Potency [2]: inactive

CC1CCC2C(C(=O)O)=CC3C(O)C(C)(C)CC123 (centres undefined)
Potency [1]: inactive | Potency [2]: inactive

N#CCc1ccc(O)cc1O[C@@H]1O[C@H](CO)[C@@H](O)[C@H](O)[C@H]1O
Potency [2]: inactive

COC1CC(=O)C23C(=O)NC(CC(C)C)C2C(C)C(C)=CC3/C=C(\C)CCC1O (centres undefined)
Potency [2]: inactive

CC(=O)N1c2ccccc2C2(O)CC3C(=O)NC(CC(C)C)C(=O)N3C12 (centres undefined)
Potency [2]: inactive

CC1(C)O[C@]23C[C@H]1C[C@H](OC(=O)c1ccoc1)[C@]2(C)[C@@H](OC(=O)c1ccoc1)CCC3(C)O (some centres undefined)
Potency [2]: inactive

C/C=C(\C)C(=O)OC[C@H]1O[C@H](O[C@H]2O[C@H](CO)[C@@H](OC(=O)/C(C)=C/C)[C@H](O)[C@H]2O[C@@H]2O[C@H](CO)[C@@H](O)[C@H](O)[C@H]2O)[C@H](O[C@@H]2O[C@H](CO)[C@@H](O)[C@H](O)[C@H]2O)[C@@H](O)[C@@H]1O
outcome [2]: inactive [at 9.29 µM]

C=C[C@H]1[C@H](O[C@@H]2O[C@H](CO)[C@@H](O)[C@H](O)[C@H]2O)OC=C2C(=O)OCC[C@]21O
Potency [2]: inactive

CC1CCC2C(C)(C)C(O)CCC2(C)C12Cc1c(O)cc3c(c1O2)CN=C3N (centres undefined)
Potency [2]: inactive

CC1=CC[C@]2(C(=O)O[C@@H]3O[C@H](CO[C@@H]4O[C@H](CO)[C@@H](O[C@@H]5O[C@@H](C)[C@H](O)[C@@H](O)[C@H]5O)[C@H](O)[C@H]4O)[C@@H](O)[C@H](O)[C@H]3O)CC[C@]3(C)C(CCC4[C@@]5(C)C[C@@H](O)[C@H](O)[C@@](C)(CO)C5CC[C@]43C)C2C1C (some centres undefined)
activity change, negative = cytotoxicity [2]: 8.32% [at 9.29 µM]

C[C@]1(OC(=O)/C=C/c2ccccc2)C[C@H](O)[C@]2(O)C=CO[C@@H](O[C@@H]3O[C@H](CO)[C@@H](O)[C@H](O)[C@H]3O)C12 (some centres undefined)
Potency [2]: inactive

CC(C)(O)c1ccc2c(c1)C(=O)CC1[C@](C)(CO)CCC[C@]21C (some centres undefined)
Potency [2]: inactive

O=C(NN1CCCCC1)c1nn(-c2ccc(Cl)cc2Cl)c(-c2ccc(C#Cc3ccc(C(F)(F)F)cc3)s2)c1CNS(=O)(=O)N1CCCC1
Potency [2]: inactive

COC(=O)[C@]12C(=O)C(C)=C(O)[C@@]1(C)C(C)=CC1[C@@]34CC[C@@H](OC(C)=O)C(C)(C)C3[C@H](C[C@]12C)OC4=O (some centres undefined)
Potency [2]: inactive

CO[C@@H](Cc1ccc(OCCc2nc(-c3ccccc3)oc2C)c2ccsc12)C(=O)O
Potency [2]: inactive

COc1ccccc1-n1c(SCC(=O)Nc2nc3ccc(C)cc3s2)nc2c(c1=O)SCC2
Potency [2]: inactive

C=C1CC[C@H]2[C@@](C)(CCC(O)[C@@]2(C)CO)[C@@H]1C/C=C(/C(=O)O)C(O)CO (some centres undefined)
Potency [2]: inactive

O=C1[C@H](O[C@@H]2O[C@H](CO)[C@@H](O)[C@H](O)[C@H]2O)Oc2ccccc2N1O
Potency [2]: inactive

CC1(C)CC[C@]2(C(=O)O[C@@H]3O[C@H](CO)[C@@H](O)[C@H](O)[C@H]3O)CC[C@]3(C)C(=CCC4[C@@]5(C)C[C@@H](O)[C@H](O)C(CO)(CO)C5CC[C@]43C)C2[C@@H]1O (some centres undefined)
Potency [2]: inactive

O=C(O[C@H]1[C@@H]2C=CO[C@@H](O[C@@H]3O[C@H](CO)[C@@H](O)[C@H](O)[C@H]3O)[C@@H]2[C@@]2(CO)O[C@@H]12)c1ccc(O)c(O)c1
Potency [2]: inactive

C=C1CCC2C(OC(=O)C2(O)COC(C)=O)C2C(=C)C(O)CC12 (centres undefined)
Potency [2]: inactive

CC1OC(OC2C(C)OC(OC3C(OC(=O)/C=C/c4ccc(O)cc4)C(CO)OC(OC4(COC(=O)/C=C/c5ccc(O)cc5)OC(CO)C(O)C4O)C3OC3OCC(O)(CO)C3O)C(O)C2O)C(O)C(O)C1O (centres undefined)
activity change, negative = cytotoxicity [2]: 9.5% [at 9.29 µM]
